Compound activity deposited in PubChem by several laboratories.
Hits are enriched below; roughly 1.1% of the tested compounds scored in any of these assays.
Rv3671c inh: Rv3671c (M. tuberculosis) protease inhibition. inhibition, % at 5.96 µM. AID 2606. P9WHR9. 320,000 compounds, 0.048% hits; in the data active means inhibition above about 38%;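 further: extracellular domain of Rv3671c used as enzyme; 0% = enzyme with DMSO and 100% = no enzyme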
Target sequence (P9WHR9 whole entry, looked up, the tested form may be a part): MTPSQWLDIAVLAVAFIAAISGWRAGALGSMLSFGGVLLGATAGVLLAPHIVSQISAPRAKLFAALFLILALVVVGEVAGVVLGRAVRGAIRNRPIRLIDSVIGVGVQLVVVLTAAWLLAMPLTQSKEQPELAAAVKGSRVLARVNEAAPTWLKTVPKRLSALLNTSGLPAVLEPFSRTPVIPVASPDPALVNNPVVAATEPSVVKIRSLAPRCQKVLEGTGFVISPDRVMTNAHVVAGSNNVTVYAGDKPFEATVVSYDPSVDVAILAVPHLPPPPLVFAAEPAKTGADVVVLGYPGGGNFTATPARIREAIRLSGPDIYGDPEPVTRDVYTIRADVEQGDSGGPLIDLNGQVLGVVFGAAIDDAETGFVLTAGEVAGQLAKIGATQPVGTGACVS
Mtb bLac sens: beta-lactam sensitization of Mtb H37Rv; M. tuberculosis H37Rv growth with meropenem, percent inhibition; inhibition, % at 25 µM; 330,000 compounds, 0.27% hits; AID 434955; call rule not given here;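 further: growth measured after seven days incubation then overnight dye step; 0% = bacteria only wells and 100% = bacteria with antibiotic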
PriA SSB inh: blocks PriA binding to SSB C-terminal tail; AlphaScreen SSBct-PriA binding, biotinylated peptide; inhibition, % at 33 µM; 430,000 compounds, 0.6% hits; in the data active means inhibition mostly above about 37%, no sharp cut-off; inactive means mostly below about 20%;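 further: plate controls were negative control peptide for no effect and reference peptide for full effect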
Mtb UGM inh: inhibitors of M. tuberculosis UDP-galactopyranose mutase. P9WIQ1. purified UGM, fluorescence polarization probe displacement. inhibition, % at 10 µM. 320,000 compounds, 0.06% hits. AID 504406; in the data active means inhibition above about 10%, passing the limit was not always enough
RecA intein inh: Mtb RecA intein splicing inhibition; cell-free RecA intein splicing, fluorescence; inhibition, % (test concentration not listed); 290,000 compounds, 0.75% hits; AID 2221; in the data active means inhibition above about 30%;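 further: 0% = vehicle wells and 100% = reference inhibitor control wells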
Active calls of the source: *; i = inactive; . = no result given; + = active, no number; ! = not confirmed by another sample.

SMILES | Rv3671c inh | Mtb bLac sens | PriA SSB inh | Mtb UGM inh | RecA intein inh
O=C(Cn1c([C@H]2CC(=O)N(CCc3ccccc3)C2)nc2ccccc21)N1CCCCC1 | . | . | -10 | . | .
O=C(/C=C/c1ccccc1)c1ccc2c3c(cccc13)CC2 | -20 | 70 | 14 | 0 | 34*
CC1(c2ccccc2)NC(=O)N(CC(=O)Nc2nc(-c3ccccn3)cs2)C1=O (stereo unspecified) | -9 | 13 | 75* | 2 | 0
CC(=O)NCCc1nc2ccccc2n1Cc1ccccc1 | 7 | 0 | 97* | -5 | 0
Cn1nc([N+](=O)[O-])c(C(C#N)c2ccccn2)c(Cl)c1=O (stereo unspecified) | -7 | 91 | -1 | -2 | 46*
Cn1nnnc1Sc1ncnc2scc(-c3ccc(F)cc3)c12 | -14 | 79 | -5 | 0 | 32*
Cc1ccc(Cc2nnc(NC(=O)COc3ccc(Cl)cc3Cl)o2)cc1 | . | . | 1 | . | .
C=CCNC(=S)NNC(=O)c1ccccn1 | . | . | 148* | . | .
Cc1ccc(NC(=O)Cn2cccc(-c3nc(-c4ccc(Br)cc4)no3)c2=O)cc1F | . | . | 5 | . | .
Cc1ccc2[nH]c(C)c(C=NNc3nc4ccccc4s3)c2c1 | . | . | 52* | . | .
CC1=NN(c2ccccc2)C(=O)C1=Cc1c(O)n(-c2ccc(F)cc2)[nH]c1=O | . | . | -7 | . | .
CCCN1CCCc2cc(CCNS(=O)(=O)c3ccc(F)cc3F)ccc21 | . | . | 78* | . | .
CC(CC(=O)NC1CCCC1)=NNC(=O)c1ccc([N+](=O)[O-])c(Cl)c1 | . | . | -6 | . | .
c1ccc(C(c2c[nH]c3ccccc23)c2c[nH]c3ccccc23)nc1 | 0 | -6 | 32 | -2 | 0
O=C(Cc1csc2nc(-c3ccccc3)cn12)Nc1ccc(F)c(F)c1 | . | . | 1 | . | .
O=C(NN=Cc1cc([N+](=O)[O-])cc([N+](=O)[O-])c1O)C(O)(c1ccccc1)c1ccccc1 | . | . | 9 | . | .
COc1cccc(CN2CCSCC2)c1OC | 0 | -6 | 11 | 2 | -4
Nc1ccc(N=Nc2ccccc2)c2cccnc12 | 7 | 97 | 59* | 5 | 4
CCN(CC)CCN(C(=O)c1ccc(C(=O)c2ccccc2)cc1)c1nc2c(OC)ccc(OC)c2s1 | . | . | 49* | . | .
CC(=O)NCC(=O)N1CCS[C@H](c2ccccc2)CC1 | . | . | -5 | . | .
O=C(CCCN1C(=O)/C(=C/c2ccccc2)SC1=S)Nc1ccc(C(=O)O)c(O)c1 | -11 | 9 | 7 | -2 | 38*
COc1cccc2sc(N(CCCN(C)C)C(=O)c3ccc(S(=O)(=O)N4CCCc5ccccc54)cc3)nc12 | 8 | 6 | 20*! | -4 | 6
O=C1CC(c2ccccc2F)C(=O)N1 (stereo unspecified) | . | . | 42* | . | .
O=P(CCCCCCCCCP(=O)(c1ccccc1)c1ccccc1)(c1ccccc1)c1ccccc1 | 2 | 23 | -2 | 2 | 60*
CC1(C)CC2(CC(c3ccccc3F)c3cc(Cl)c(O)cc3O2)NC(=S)N1 (stereo unspecified) | -7 | -4 | -6 | 0 | 3
SMILES | Rv3671c inh | Mtb bLac sens | PriA SSB inh | Mtb UGM inh | RecA intein inh
O=C(NCc1ccc(OC(F)(F)F)cc1)[C@H]1CCCN(c2cc(-n3cncn3)ncn2)C1 | . | . | 3 | . | .
CCCCCCCCCCCC(=O)NC(C(=O)O)C(O)c1ccccc1 (stereo unspecified) | -3 | -5 | 97* | 1 | 4
O=C(CCc1ccc(-c2ccccc2)o1)Nc1ccccc1[N+](=O)[O-] | . | . | 84* | . | .
O=P1(c2ccccc2)Nc2ccccc2N1c1ccccc1 (stereo unspecified) | . | . | 57* | . | .
COc1ccc(C)cc1NC(=O)CS(=O)c1ncc(-c2ccccc2)n1C (stereo unspecified) | . | . | 79* | . | .
CS(=O)(=O)c1ccc(CC(=O)Nc2nnc(-c3cc(Cl)sc3Cl)o2)cc1 | . | . | +! | . | .
Cc1cc2nc3c(=O)[nH]c(=S)[nH]c3nc2cc1NC(=O)C(F)(F)F | 21 | -2 | -5 | 19* | -73
CC(C)(C)c1[nH]nc2c1C(c1ccccc1OC(=O)N1CCOCC1)C(C#N)=C(N)O2 (stereo unspecified) | -4 | 1 | -10 | 3 | .
Cc1ccc2[nH]c3nc(NN)nnc3c2c1 | . | 9 | 90* | -1 | -5
Cc1ccc(NC2=C(N3CCOCC3)C(=O)c3ccccc3C2=O)cc1 | -140 | 5 | 7 | 1 | 41*
COc1ccccc1N1CCN(C(=O)Cc2csc(Nc3ccccc3)n2)CC1 | . | . | 6 | . | .
COc1ccc(CCNS(=O)(=O)c2ccc(Oc3ccccc3)cc2)cc1OC | . | . | -9 | . | .
O=C(Nc1nnc(CS(=O)(=O)c2ccccc2)o1)c1ccc(Cl)cc1 | . | . | -9 | . | .
Brc1ccc(C=Nc2ccc(Nc3ccccc3)cc2)s1 | -10 | 3 | 88* | -1 | -1
O=C(Cc1csc(Nc2ccccc2)n1)Nc1nccs1 | . | . | -7 | . | .
Cc1cccc(N2CCN(C(=O)c3ccc4c(c3)NC(=O)C(CSCc3ccc(F)cc3)N4)CC2C)c1 (stereo unspecified) | -21 | 74 | . | -3 | 33*
Cc1ccc(-c2cn3cccc(C)c3n2)cc1N | . | . | 1 | . | .
Cc1nn(C)c(C)c1C1C(C#N)=C(N)Oc2n[nH]c(C)c21 (stereo unspecified) | -2 | -1 | -3 | 2 | 43*
Cc1cc(C(=O)NCCn2nc(-c3cccs3)cc2C2CC2)c(C)o1 | . | . | 16 | . | .
O=C(NCCCn1ccnc1)Nc1ccc(Cl)c(Cl)c1 | -2 | 2 | 76* | -5 | 0
COc1ccc(Nc2nc(Nc3ccc4c(c3)OCO4)nc(N3CCOCC3)n2)cc1 | . | . | 38* | . | .
O=C(Cn1cnc2c(-c3ccccc3)csc2c1=O)Nc1ccc(Br)cc1F | . | . | 6 | . | .
CCOc1cc(=O)c(C(=O)NCc2cc(F)cc(F)c2)nn1-c1ccccc1 | . | . | -5 | . | .
CCOC(=O)C1=C(O)/C(=C/c2ccc(-c3ccccc3C(=O)O)o2)SC1=Nc1ccc(C)cc1 | . | . | 1 | . | .
CC1=CC(=O)CC(=O)N1CC(=O)Nc1nc(-c2ccccn2)cs1 | . | . | 84* | . | .
SMILES | Rv3671c inh | Mtb bLac sens | PriA SSB inh | Mtb UGM inh | RecA intein inh
Cc1nc(SCC(=O)Nc2cc(Cl)ccc2[N+](=O)[O-])nc(C)c1C | -8 | -4 | 52* | -1 | 3
Cc1nsc(C(=O)NCCc2cccs2)n1 | . | . | -3 | . | .
COc1ccc(CC(=O)Nc2cccc(C)n2)cc1C | . | . | -5 | . | .
CCN(CC)C(=O)CSc1nnc2nnc3cc(Cl)ccc3n12 | -8 | 97 | -5 | 2 | 42*
Cn1c(=O)cc2c3c(c(Br)ccc31)C(=O)c1ccccc1-2 | . | . | -28 | . | .
O=C(Nc1nc2ccc3ccccc3c2s1)c1ccc(S(=O)(=O)N2CCc3ccccc3C2)cc1 | . | . | -1 | . | .
O=[N+]([O-])c1cc(Cl)c2cccnc2c1O | 4 | 30 | 67* | 8 | 1
COc1ccc(-c2csc(NC(=O)/C=C\C(=O)O)n2)cc1 | . | . | -10 | . | .
Nc1ccc2c(c1)C(=O)c1ccccc1-2 | 2 | 97 | -2 | -2 | 2
Cn1nc(CN(Cc2ccco2)C(=O)N2CCNC2=O)c2c1CCC2 | . | . | -7 | . | .
CC(=O)NC1C(=O)N(CCN2CCOCC2)c2ccc(Cl)cc21 (stereo unspecified) | . | 3 | -9 | -1 | 46*
O=C(CCC(=O)c1ccccc1)NCCCn1ccc2cccnc21 | . | . | 0 | . | .
C(=N\Nc1nc2ccccc2[nH]1)/c1cccc2nccnc12 | 19 | 45 | i | -4 | 16
O=C(NCCn1ccnc1-c1ncccn1)C1(c2ccccc2)CCOCC1 | . | . | 40* | . | .
